Rows were chosen to be rich in hits. Some 3% of all compounds tested hit in one or more screens of this group.
MITF act = MITF TRPM1 promoter activation in melanoma cells | SK-MEL-5 TRPM1-promoter luciferase, 24 h; % of positive control, neutral wells = 0 | activation, % at 12.5 µM | 0.75% of 300,000 active | AID 588334;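 active = mean activation of at least 80% with every replicate also reaching 80%; inconclusive = mean reaches 80% but some replicate falls short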;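 note: 0% = neutral control wells and 100% = parthenolide positive control wells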
esBAF inh = inhibitors of esBAF chromatin remodeling in mouse ES cells | Bmi1-luciferase knock-in reporter, 24 h; 100% = twice the neutral-well signal | 2% of 350,000 active | reporter increase, % at 12.5 µM; in the data active = activation above about 40%; inconclusive = no clear call, values can overlap the other calls;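 note: 0% = median of the plate's neutral control wells and 100% = double that signal; a rise in the Bmi1 reporter signal indicates esBAF inhibition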
Wnt bcat act = activators of Wnt/beta-catenin signaling. Wnt/beta-catenin reporter cell assay, activator, plate reader. activation, % at 9.35 µM. 1.2% of 300,000 active. AID 743398; in the data active = activation above about 30%, passing the limit was not always enough; inconclusive = no clear call, values can overlap the other calls;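 note: 0% = neutral control wells and 100% = positive control wells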
Statin myotox sup = suppressors of simvastatin-induced myotoxicity in C2C12 myotubes. 0.78% of 330,000 active. rescue of ATP level, % at 7.49 µM. AID 602340. ATP luminescence, 48 h; scaled: DMSO 0, geranylgeraniol control 100;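 active = mean ATP rescue above about 67%, or every replicate alone reaching that limit, limit read from the data, passing the limit was not always enough; inconclusive = no clear call, values can overlap the other calls; inactive = mean under the limit and some replicate under it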;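 note: myotubes were challenged with 10 µM simvastatin during compound exposure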
esBAF Ring1 qPCR = de-represses Ring1 in mouse ESCs, confirming esBAF inhibition. mouse ESC E14, Ring1 mRNA RT-qPCR fold change. AID 743176. fold change at 33 µM. 550 tested, under 10 active. shares compounds with esBAF inh;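 active = Ring1 gene expression raised more than 2-fold over untreated cells in both replicates at either tested dose; inconclusive = only one replicate above 2-fold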;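 note: Ring1 transcript normalised to actin housekeeping signal by TaqMan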
Fgf4 repress = confirmation of esBAF inhibitors: Fgf4 repression in mouse ESCs | shares compounds with esBAF inh | mouse ESC E14, Fgf4 mRNA qPCR fold change; stronger effect = lower value | Fgf4 expression fold change at 33 µM | 4% of 550 active | AID 743177;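 active = Fgf4 expression under 0.8 fold of control in both repeat measurements at one or both tested doses; inconclusive = under 0.8 fold in just a single repeat measurement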;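 note: Fgf4 transcript normalised to actin in duplex TaqMan qPCR; cells exposed to compound for 24 h before lysis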
esBAF Bmi1 qPCR = esBAF inhibition confirmed by Bmi1 de-repression; shares compounds with esBAF inh; mouse ESE14 ES cells, Bmi1 mRNA qPCR fold; stronger effect = higher value; fold change at 33 µM; 550 tested, under 10 active;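 active = Bmi1 expression fold change above 6 at either tested concentration, seen in replicate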
A549 tox SP = A549 cell cytotoxicity. 550 tested, under 10 active. cell viability change % (negative = cytotoxic), % at 25 µM, hits read low. AID 743188. plate reader. shares compounds with esBAF inh; call rule not given here
HepG2 cytotox SP = kills or reduces viability of HepG2 cells; shares compounds with esBAF inh; HepG2 cytotoxicity, plate reader; stronger effect = lower value; activity change, negative = inhibition, % at 25 µM; 4% of 550 active; AID 743189; in the data active = activity change below about -50%
HEK293 tox SP = HEK293 cell cytotoxicity at single point; shares compounds with esBAF inh; plate reader; activity change, negative = inhibition, % at 25 µM, hits read low; 3% of 550 active; AID 743190; in the data active = activity change below about -38%, passing the limit was not always enough
An asterisk follows results filed as active; u = inconclusive; x = no result given.

SMILES	MITF act	esBAF inh	Wnt bcat act	Statin myotox sup	esBAF Ring1 qPCR	Fgf4 repress	esBAF Bmi1 qPCR	A549 tox SP	HepG2 cytotox SP	HEK293 tox SP
CS(=O)(=O)c1ccccc1C(=O)Nc1ccc(-c2nc3ccccc3[nH]2)cc1	64.0	57.5*	17.6	-12.2	1.15	1.38	2	-3.1	-17.9	5.6
O=c1[nH]c(C2CCN(S(=O)(=O)c3ccc4c(c3)OCCO4)CC2)nc2c1nnn2Cc1ccccc1	-4.0	-1.1	4.1	1.6	x	x	x	x	x	x
COC(=O)c1sc(Nc2ccccc2)nc1C	78.9	65.5*	-1.1	14.5	1.04	1.32	1.2	5.9	-22.8	-0.9
C[C@@H]1CCCCO[C@@H](CN(C)S(=O)(=O)c2cn(C)cn2)[C@@H](C)CN([C@@H](C)CO)C(=O)c2cc(NC(=O)Nc3ccccc3)ccc2O1	x	4.6	x	x	x	x	x	x	x	x
Cn1c(SCC(=O)NCc2cccs2)nnc1-c1cccs1	2.6	x	-3.6	x	x	x	x	x	x	x
CCNC(=O)[C@@H]1[C@@H](CO)[C@@H]2Cn3c(ccc(-c4ccc(OC)cc4)c3=O)[C@H]1N2S(C)(=O)=O	x	-7.1	x	16.2	x	x	x	x	x	x
CC(C)c1ccc(NC(=O)c2ccc3snnc3c2)cc1	76.2	71.7*	19.1	-39.9	1.15	0.938	1.79	-2.6	10.8	-5.2
Cc1sc2c(c1C)CN(C(C)(C)C)CN2C(=O)c1ccccc1	1.5	65.6*	x	11.9	1.19	0.92	1.38	7.8	-0.4	-0.3
Cc1noc(C)c1C(=O)Nc1nc2ccccc2s1	74.7	72.1*	7.9	3.9	1.26	1.11	1.58	-19.1	7.9	-28.5
CO[C@@H]1CN(C)C(=O)c2ccc(NC(=O)C3CC3)cc2OC[C@H](C)N(CC2CCCC2)C[C@H]1C	x	-1.2	x	10.5	x	x	x	x	x	x
C[C@H]1CN([C@@H](C)CO)C(=O)c2cccc(NC(=O)C3CC3)c2O[C@@H]1CN(C)Cc1ccc(Cl)c(Cl)c1	x	-1.7	x	13.5	x	x	x	x	x	x
Cc1ccc(-c2cc(-c3ccc(C)cc3O)[nH]n2)cc1	u	35.8	16.3	-0.5	x	x	x	x	x	x
O=C(Nc1ccc(F)cc1)c1ccccc1F	81.7*	85.1*	22.2	11.1	1.3	1.03	1.58	-11.0	-3.4	-15.6
Cc1cc(-c2ccc(F)cc2)nc2cc(C(N)=O)nn12	-4.1	x	x	x	x	x	x	x	x	x
CC(=O)c1sc(Nc2ccc(Oc3ccccc3)cc2)nc1C	x	77.4*	5.7	-0.3	1.16	0.999	1.81	-12.1	-12.7	-37.5
CN(C)c1ccc(NC(=O)Nc2ccc3c(c2)nnn3C)cc1	x	38.9	11.5	-7.6	x	x	x	x	x	x
COc1ccc(CCC(=O)N2CCc3ccccc32)cc1	x	62.8*	20.3	x	1.09	0.907	1.39	-4.6	-1.6	-11.2
O=C(c1ccccc1)N1CCc2ccccc21	-1.5	x	x	23.6	x	x	x	x	x	x
O=C(Nc1ccc(F)cc1)c1ccc2nc[nH]c2c1	26.2	x	4.3	x	x	x	x	x	x	x
CCC(=O)c1ccc(N2CCC(C)CC2)c(F)c1	70.9	70.9*	8.0	-9.3	1.39	0.899	1.65	0.7	-16.5	2.3
Cc1ccc2c(CN(C)Cc3ccc(OC(F)F)cc3)cc(=O)oc2c1C	-1.0	-1.5	-1.1	-0.3	x	x	x	x	x	x
COc1ccc(C(=O)N2CCc3ccccc32)cc1	x	68.3*	6.2	-3.7	0.968	0.882	1.51	-4.2	-8.5	-5.9
O=C(Nc1ccccc1)C1=C[C@H](c2ccccc2)C[C@H](OCc2ccc(CO)cc2)O1	3.2	5.6	-0.8	6.9	x	x	x	x	x	x
CNc1cncc(-c2cccc(OC)c2F)n1	x	63.3*	16.7	3.4	1.18	u	1.41	-2.5	-8.0	4.3
COc1ccc(NC(=O)N2C[C@H](O)COC[C@@H]3O[C@@H](CC(=O)N4CCOCC4)CC[C@H]32)cc1	x	2.4	x	-0.1	x	x	x	x	x	x
SMILES	MITF act	esBAF inh	Wnt bcat act	Statin myotox sup	esBAF Ring1 qPCR	Fgf4 repress	esBAF Bmi1 qPCR	A549 tox SP	HepG2 cytotox SP	HEK293 tox SP
Cc1ccc(C(=O)N2CCc3ccccc32)cc1C	x	52.2*	22.2	-3.6	1.25	0.996	1.54	9.5	19.0	-6.1
COc1ccc(CNc2nc3ccccc3s2)cc1OC	x	62.4*	4.3	33.7	0.989	0.87	1.58	-6.0	-4.9	-11.9
CCCc1ccc2oc(C(=O)NCCc3nc(C(=O)OCC)cs3)c(C)c2c1	29.3	x	16.9	x	x	x	x	x	x	x
COc1cccc2sc(NC(=O)c3ccc(Br)s3)nc12	31.0	67.7*	x	-20.3	1.59	0.877	1.57	7.9	18.0	2.5
CN1C(=O)c2cc(NC(=O)c3ccc(F)cc3)ccc2OC[C@H]2O[C@@H](CC(=O)NCC3CC3)CC[C@H]21	x	1.9	x	-15.1	x	x	x	x	x	x
c1ccc(CCNc2nc3ccccc3s2)cc1	x	55.3*	x	-7.6	1.15	1.04	1.84	-8.6	-0.8	-23.5
N/C(=N\OC(=O)C1CCCCC1)c1ccc(Cl)cc1	41.0	65.3*	5.2	8.0	0.968	1.03	1.62	-9.6	-25.1	-7.3
CS(=O)(=O)Nc1ccc(C2=NN(S(C)(=O)=O)C(c3ccc4nccnc4c3)C2)cc1 (centres undefined)	7.6	5.2	-2.5	5.9	x	x	x	x	x	x
CS(=O)(=O)c1ccccc1C(=O)Nc1ccc(-c2nc3ccccc3o2)cc1	71.9	66.7*	22.3	2.2	1.19	1.07	2.19	-5.9	0.4	4.0
O=C(O)c1ccc(CSc2nnc(-c3ccccc3Cl)n2-c2ccccc2)cc1	-9.8	-0.5	-1.8	2.5	x	x	x	x	x	x
CC(C)NC(=O)N(C)C[C@H]1OCCCC[C@@H](C)Oc2ccc(NC(=O)c3ccncc3)cc2C(=O)N([C@H](C)CO)C[C@H]1C	x	-3.7	x	17.9	x	x	x	x	x	x
O=C(N/N=C/c1ccccc1)c1ccc(NC(=O)c2ccc(F)cc2)cc1	11.6	57.9*	0.5	11.9	1.23	1.07	1.23	6.8	8.5	0.1
CN(C)c1ccc(C(=O)c2ccccc2)cc1	73.1	57.7*	23.9	-0.6	1.06	u	1.46	-6.8	4.0	0.5
CCCC#Cc1ccc2c(c1)O[C@H](CN(C)C(=O)C1CC1)[C@H](C)CN([C@H](C)CO)S2(=O)=O	x	3.8	x	-14.2	x	x	x	x	x	x
C[C@H](CO)N1C[C@H](C)[C@H](CN(C)Cc2ccccc2)Oc2ccc(NC(=O)CCN3CCOCC3)cc2C1=O	x	0.9	x	6.0	x	x	x	x	x	x
O=C1N=C(N2CCCCC2)S/C1=C\c1ccccc1F	x	57.2*	8.8	-3.2	1.35	u	1.74	3.8	-8.0	-4.2

Assay outcomes as filed in PubChem BioAssay.
